Experimental data as given in the supplement of paper PMC10849652.
Targets with a hit are over-represented here; the source holds about 7,900 in all. About 0.6% of all pairs of compound and target were hits.

The targets below were run with CCn1cc(-c2ccnc3[nH]c(-c4cccc(CN(C)C)c4)cc23)c(-c2ccc(NC(=O)N(C)C)cc2)n1 (assay: log2 fold change, soluble protein after heating vs DMSO (PISA); higher = thermal stabilisation; K562 cells, 10 uM, 30 min; active = over 0.2 and 3.5 SD of the protein, either way, in both replicates (recomputed)).
In short: (§1)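 Soluble protein was quantified by TMTpro 16plex LC-MS/MS after channel sums were equalised. It was obtained as the supernatant after 21,000xg for 90 min from pooled aliquots of K562 cells (2×10^6 cells/mL, 10 μM compound, 30 min) heated for 3 min across 48°C-58°C and extracted in PBS with 0.5% NP-40 at 4°C. Thermal stability values are relative to control samples and come from duplicates. They are given as log2 fold changes.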

UniProt Q9UHX1, sequence (Q9UHX1 whole entry, looked up): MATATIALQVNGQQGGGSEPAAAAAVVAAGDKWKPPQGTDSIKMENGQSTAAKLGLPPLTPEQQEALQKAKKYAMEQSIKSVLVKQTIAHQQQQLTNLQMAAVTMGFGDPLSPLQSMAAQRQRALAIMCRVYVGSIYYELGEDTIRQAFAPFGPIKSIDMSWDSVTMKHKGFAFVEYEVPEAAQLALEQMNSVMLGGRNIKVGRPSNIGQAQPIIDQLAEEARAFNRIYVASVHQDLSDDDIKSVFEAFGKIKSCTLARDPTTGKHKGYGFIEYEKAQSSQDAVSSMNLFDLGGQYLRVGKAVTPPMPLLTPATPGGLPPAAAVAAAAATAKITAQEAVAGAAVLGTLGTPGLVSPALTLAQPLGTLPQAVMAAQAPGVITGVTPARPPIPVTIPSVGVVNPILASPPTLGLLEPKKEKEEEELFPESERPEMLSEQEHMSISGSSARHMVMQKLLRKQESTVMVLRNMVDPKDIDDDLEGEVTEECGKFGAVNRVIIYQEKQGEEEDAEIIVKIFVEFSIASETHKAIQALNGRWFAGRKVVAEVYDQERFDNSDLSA
UniProt O94913, sequence (O94913 whole entry, looked up): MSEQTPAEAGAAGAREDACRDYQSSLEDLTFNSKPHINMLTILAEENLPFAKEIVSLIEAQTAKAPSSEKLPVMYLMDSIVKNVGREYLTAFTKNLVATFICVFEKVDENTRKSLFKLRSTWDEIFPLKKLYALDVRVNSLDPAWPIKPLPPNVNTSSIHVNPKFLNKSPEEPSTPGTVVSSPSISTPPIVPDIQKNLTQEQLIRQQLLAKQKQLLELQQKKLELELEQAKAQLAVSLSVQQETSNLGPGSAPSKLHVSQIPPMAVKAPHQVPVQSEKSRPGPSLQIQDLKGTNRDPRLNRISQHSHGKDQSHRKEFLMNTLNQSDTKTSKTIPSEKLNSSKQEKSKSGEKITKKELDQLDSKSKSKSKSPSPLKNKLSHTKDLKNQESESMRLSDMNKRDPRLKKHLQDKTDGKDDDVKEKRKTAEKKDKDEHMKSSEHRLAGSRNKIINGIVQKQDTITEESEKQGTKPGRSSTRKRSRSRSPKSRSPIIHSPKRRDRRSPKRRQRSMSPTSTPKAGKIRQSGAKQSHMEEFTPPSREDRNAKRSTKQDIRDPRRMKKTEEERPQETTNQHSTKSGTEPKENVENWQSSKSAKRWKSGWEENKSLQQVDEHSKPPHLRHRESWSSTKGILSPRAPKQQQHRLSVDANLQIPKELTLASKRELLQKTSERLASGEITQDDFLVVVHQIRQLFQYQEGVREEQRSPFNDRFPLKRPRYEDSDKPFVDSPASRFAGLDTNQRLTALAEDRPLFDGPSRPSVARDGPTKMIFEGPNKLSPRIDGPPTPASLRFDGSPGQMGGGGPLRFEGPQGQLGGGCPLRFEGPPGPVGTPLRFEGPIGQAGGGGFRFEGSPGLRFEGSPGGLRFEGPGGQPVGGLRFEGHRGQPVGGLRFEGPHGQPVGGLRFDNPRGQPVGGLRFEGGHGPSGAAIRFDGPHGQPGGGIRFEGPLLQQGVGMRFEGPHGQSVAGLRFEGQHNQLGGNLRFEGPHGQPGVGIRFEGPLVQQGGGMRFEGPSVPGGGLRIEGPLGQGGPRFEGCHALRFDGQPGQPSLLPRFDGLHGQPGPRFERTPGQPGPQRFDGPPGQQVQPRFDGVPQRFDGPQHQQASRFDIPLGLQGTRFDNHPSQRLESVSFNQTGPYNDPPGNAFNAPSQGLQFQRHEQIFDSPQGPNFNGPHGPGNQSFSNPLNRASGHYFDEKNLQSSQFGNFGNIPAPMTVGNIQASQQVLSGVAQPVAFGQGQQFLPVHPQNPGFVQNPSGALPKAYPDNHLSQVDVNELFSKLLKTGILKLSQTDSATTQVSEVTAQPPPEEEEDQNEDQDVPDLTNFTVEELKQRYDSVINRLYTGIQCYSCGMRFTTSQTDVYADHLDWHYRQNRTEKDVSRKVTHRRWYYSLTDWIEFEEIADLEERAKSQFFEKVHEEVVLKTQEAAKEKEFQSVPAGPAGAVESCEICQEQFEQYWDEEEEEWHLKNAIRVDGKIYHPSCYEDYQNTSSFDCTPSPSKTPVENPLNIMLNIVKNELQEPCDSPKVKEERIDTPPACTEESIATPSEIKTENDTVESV
UniProt Q02156, sequence (Q02156 whole entry, looked up): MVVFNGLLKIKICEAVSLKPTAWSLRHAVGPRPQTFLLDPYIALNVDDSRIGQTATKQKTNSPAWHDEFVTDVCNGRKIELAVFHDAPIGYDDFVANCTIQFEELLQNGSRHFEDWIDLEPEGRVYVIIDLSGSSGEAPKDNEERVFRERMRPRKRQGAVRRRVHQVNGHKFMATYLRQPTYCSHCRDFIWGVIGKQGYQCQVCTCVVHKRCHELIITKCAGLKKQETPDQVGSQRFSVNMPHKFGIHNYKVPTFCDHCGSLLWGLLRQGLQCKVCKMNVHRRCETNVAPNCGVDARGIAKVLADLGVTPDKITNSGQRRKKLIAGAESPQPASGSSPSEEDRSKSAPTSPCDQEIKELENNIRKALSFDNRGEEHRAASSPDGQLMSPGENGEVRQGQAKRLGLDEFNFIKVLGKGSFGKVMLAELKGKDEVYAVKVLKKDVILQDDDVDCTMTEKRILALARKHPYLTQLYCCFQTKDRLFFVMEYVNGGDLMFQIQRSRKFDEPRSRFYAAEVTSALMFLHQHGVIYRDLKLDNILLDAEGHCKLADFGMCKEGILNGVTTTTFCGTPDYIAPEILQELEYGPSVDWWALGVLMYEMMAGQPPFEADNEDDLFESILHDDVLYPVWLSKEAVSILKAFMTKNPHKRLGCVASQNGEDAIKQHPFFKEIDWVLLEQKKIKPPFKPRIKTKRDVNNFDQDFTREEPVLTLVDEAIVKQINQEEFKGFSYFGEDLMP
UniProt Q15126, sequence (Q15126 whole entry, looked up): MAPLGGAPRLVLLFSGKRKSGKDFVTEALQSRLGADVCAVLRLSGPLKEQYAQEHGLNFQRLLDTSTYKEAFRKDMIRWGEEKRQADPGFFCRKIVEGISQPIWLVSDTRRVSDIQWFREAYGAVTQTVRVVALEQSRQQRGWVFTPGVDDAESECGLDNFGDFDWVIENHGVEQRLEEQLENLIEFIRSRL
UniProt Q15173, sequence (Q15173 whole entry, looked up): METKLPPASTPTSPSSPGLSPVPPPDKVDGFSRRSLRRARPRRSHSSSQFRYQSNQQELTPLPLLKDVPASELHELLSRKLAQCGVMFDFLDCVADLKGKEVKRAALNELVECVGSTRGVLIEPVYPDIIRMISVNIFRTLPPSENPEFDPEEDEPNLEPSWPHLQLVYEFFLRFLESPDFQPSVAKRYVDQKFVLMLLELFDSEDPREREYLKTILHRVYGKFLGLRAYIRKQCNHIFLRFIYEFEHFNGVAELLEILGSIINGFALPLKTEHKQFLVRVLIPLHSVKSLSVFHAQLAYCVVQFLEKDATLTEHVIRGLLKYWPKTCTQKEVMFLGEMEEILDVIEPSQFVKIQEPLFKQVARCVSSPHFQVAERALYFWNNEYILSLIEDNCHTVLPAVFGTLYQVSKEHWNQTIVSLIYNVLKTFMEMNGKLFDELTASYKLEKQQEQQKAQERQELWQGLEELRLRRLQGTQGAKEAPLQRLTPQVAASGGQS
UniProt Q6EEV4, sequence (Q6EEV4 whole entry, looked up): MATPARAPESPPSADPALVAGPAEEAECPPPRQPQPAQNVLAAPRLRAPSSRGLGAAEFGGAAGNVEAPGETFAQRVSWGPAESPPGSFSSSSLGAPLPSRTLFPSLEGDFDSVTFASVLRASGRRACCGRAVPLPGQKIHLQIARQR
UniProt O43924, sequence (O43924 whole entry, looked up): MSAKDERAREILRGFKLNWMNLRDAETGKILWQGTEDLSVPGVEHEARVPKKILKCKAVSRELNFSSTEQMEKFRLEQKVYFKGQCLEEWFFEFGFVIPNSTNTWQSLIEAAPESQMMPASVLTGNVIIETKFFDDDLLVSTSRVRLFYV
UniProt Q504Q3, sequence (Q504Q3 whole entry, looked up): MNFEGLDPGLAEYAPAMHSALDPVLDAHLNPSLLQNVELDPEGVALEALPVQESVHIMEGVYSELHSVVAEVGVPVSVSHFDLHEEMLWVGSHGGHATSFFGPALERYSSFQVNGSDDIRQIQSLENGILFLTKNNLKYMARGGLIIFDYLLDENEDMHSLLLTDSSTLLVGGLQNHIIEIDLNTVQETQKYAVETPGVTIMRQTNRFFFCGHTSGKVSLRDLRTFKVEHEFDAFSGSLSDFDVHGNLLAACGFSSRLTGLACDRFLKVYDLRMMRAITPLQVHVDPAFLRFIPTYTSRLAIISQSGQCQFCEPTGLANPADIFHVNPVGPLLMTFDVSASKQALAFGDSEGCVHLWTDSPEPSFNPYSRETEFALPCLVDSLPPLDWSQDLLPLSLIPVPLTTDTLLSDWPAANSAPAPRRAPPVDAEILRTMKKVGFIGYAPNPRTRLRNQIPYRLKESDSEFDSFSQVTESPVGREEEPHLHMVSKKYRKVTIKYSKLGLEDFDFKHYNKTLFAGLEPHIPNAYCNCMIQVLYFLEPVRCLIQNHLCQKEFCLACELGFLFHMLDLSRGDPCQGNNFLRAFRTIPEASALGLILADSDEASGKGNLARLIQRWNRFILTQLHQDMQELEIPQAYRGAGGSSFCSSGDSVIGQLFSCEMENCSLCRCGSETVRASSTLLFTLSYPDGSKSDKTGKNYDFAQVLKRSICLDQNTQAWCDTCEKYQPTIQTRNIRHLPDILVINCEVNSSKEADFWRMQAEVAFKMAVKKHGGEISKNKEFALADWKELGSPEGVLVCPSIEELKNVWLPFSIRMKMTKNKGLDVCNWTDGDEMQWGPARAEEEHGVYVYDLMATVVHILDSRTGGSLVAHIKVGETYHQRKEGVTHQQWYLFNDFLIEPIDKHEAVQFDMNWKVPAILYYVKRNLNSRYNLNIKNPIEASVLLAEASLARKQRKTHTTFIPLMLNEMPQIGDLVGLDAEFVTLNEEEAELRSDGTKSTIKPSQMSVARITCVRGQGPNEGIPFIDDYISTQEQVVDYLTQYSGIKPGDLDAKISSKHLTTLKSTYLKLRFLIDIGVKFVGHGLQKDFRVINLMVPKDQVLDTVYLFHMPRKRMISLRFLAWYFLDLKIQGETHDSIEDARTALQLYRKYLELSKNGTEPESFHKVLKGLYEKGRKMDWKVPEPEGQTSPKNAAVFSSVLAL

log2 fold change, inactive:
PCBP2 (UniProt F8VRH0) -0.201
PPP2R5B (UniProt Q15173) 0.015
PTEN isoform 2 (UniProt P60484) -0.016
PMVK (UniProt Q15126) 0.142
PHLDB1 isoform 2 (UniProt Q86UU1) -0.04
PSMC1 (UniProt G3V4X1) 0.108
POLR2E (UniProt P19388) 0.015
PIAS4 (UniProt Q8N2W9) -0.064
PDE6D (UniProt O43924) -0.29
PRR14L (UniProt Q5THK1) 0.006
PSMB9 (UniProt P28065) 0.033
PIM1 isoform 2 (UniProt P11309) -0.068
PIGH (UniProt Q14442) -0.038
PUM1 (UniProt Q14671) -0.084
PRKD2 (UniProt M0R346) -0.025
PRKCE (UniProt Q02156) -0.067
PCF11 (UniProt O94913) 0.038

These targets were tested with CN(C)CC(=O)Nc1ccc2[nH]c(=O)c3ccccc3c2c1 in the same assay as above.
In short: as §1

log2 fold change, inactive:
PCNX1 (UniProt Q96RV3) -0.064
PCBP2 (UniProt F8VRH0) 0.139
PPP2R5B (UniProt Q15173) 0.128
PMVK (UniProt Q15126) 0.018
PHLDB1 isoform 2 (UniProt Q86UU1) -0.034
POLR2E (UniProt P19388) 0.034
PSMD8 (UniProt K7ERW6) 0.027
PDE4DIP (UniProt E9PS60) 0.095
PDE6D (UniProt O43924) 0.05
PRR14L (UniProt Q5THK1) -0.134
PTP4A3 (UniProt O75365) 0.205
PAN2 (UniProt Q504Q3) 0.006
PSMA3 (UniProt G3V4X5) 0.084
PSMB9 (UniProt P28065) -0.043
PIGH (UniProt Q14442) 0.013
PDE4A (UniProt P27815) 0.082
PUF60 isoform 2 (UniProt Q9UHX1) 0.067
PRKCE (UniProt Q02156) 0.036
PSD3 (UniProt Q9NYI0) 0.004
POLR2M (UniProt Q6EEV4) 0.091
PSMC3 (UniProt E9PLG2) -0.238
PSMA3 (UniProt H0YJ03) -0.04
PCF11 (UniProt O94913) -0.078

Each target was assayed with CN(CCOC1=CC=C(C=C1)C[C@H]2C(=O)NC(=O)S2)C3=CC=CC=N3 (racemic) [rosiglitazone] in the same assay as above.
In short: as §1

log2 fold change, inactive:
PCNX1 (UniProt Q96RV3) 0.028
PCBP2 (UniProt F8VRH0) -0.042
PPP2R5B (UniProt Q15173) 0.11
PMVK (UniProt Q15126) 0.067
PHLDB1 isoform 2 (UniProt Q86UU1) 0.055
PHC3 isoform 7 (UniProt Q8NDX5) 0.066
PPP2R5C isoform 2 (UniProt Q13362) 0.009
PLCXD1 (UniProt Q9NUJ7) 0.009
POLR2E (UniProt P19388) 0.01
PDE6D (UniProt O43924) -0.054
PTP4A3 (UniProt O75365) 0.045
PAN2 (UniProt Q504Q3) 0.181
PPP1R12B isoform 6 (UniProt O60237) 0.006
PSMA3 (UniProt G3V4X5) 0.122
PSMB9 (UniProt P28065) -0.057
PIGH (UniProt Q14442) 0.058
PCBP2 (UniProt F8VZX2) 0.065
PDE4A (UniProt P27815) 0.078
PUF60 isoform 2 (UniProt Q9UHX1) -0.011
PRKD2 (UniProt M0R346) -0.026
PRKCE (UniProt Q02156) 0.068
PRKX (UniProt P51817) 0.191
POLR2M (UniProt Q6EEV4) 0.097
PSMC3 (UniProt E9PLG2) 0.043
PCF11 (UniProt O94913) 0.314

These targets were tested with CN1C2=C(C3=C1C(=O)N(N=C3)CC4=CC(=CC=C4)N)SC(=C2)S(=O)C in the same assay as above.
In short: as §1

log2 fold change, inactive:
PCBP2 (UniProt F8VRH0) -0.306
PPP2R5B (UniProt Q15173) -0.05
PMVK (UniProt Q15126) 0.036
PHLDB1 isoform 2 (UniProt Q86UU1) -0.022
POLR2E (UniProt P19388) 0.092
PIAS4 (UniProt Q8N2W9) 0.173
PDE6D (UniProt O43924) -0.096
PAN2 (UniProt Q504Q3) 0.143
PIGH (UniProt Q14442) 0.115
PCBP2 (UniProt F8VZX2) 0.098
PUM1 (UniProt Q14671) 0.078
PUF60 isoform 2 (UniProt Q9UHX1) -0.259
PRKCE (UniProt Q02156) -0.106
POLR2M (UniProt Q6EEV4) 0.105
PSMC3 (UniProt E9PLG2) 0.046
PSMA3 (UniProt H0YJ03) 0.027
